Results as given in PubChem BioAssay (NCI).
“And” between values parts separate entries of the source, which are not always exact repeats. Equal entries are not always repeated. The panel holds about 79,000 compounds, 15% with a hit somewhere; the sample as a whole holds those more often. A structure can be active in one record and inactive in another. The source made the active and inactive calls. No stated cut-off is given here; in the data, active means growth inhibition above about 70%; inactive means the rest.

How the values were obtained:
[1] = NCI Yeast Anticancer Drug Screen. Data for the rad50 strain (AID 155);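 further: 0% = growth of vehicle-only cultures of the same strain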; details: S. cerevisiae rad50 strain growth inhibition, stronger effect = higher value
Outline: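 A DNA repair-deficient yeast mutant serves as the test organism; compound-induced growth inhibition is calculated against vehicle-treated cells.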

[2] = NCI Yeast Anticancer Drug Screen. Data for the mec2-1 strain (AID 157); details: S. cerevisiae mec2-1 strain, stronger effect = higher value
Outline: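 Test agents were screened against the mec2-1 yeast strain, with defined DNA repair or cell cycle alteration. Growth was scored as inhibition against vehicle-only controls.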

[3] = NCI Yeast Anticancer Drug Screen. Data for the sgs1 mgt1 strain (AID 161);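 further: 0% = growth of cultures given vehicle only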; details: S. cerevisiae sgs1 mgt1 strain, stronger effect = higher value
Outline: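 Mutant yeast exposed to compound; growth scored against vehicle-only wells.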

[4] = NCI Yeast Anticancer Drug Screen. Data for the cln2 rad14 strain (AID 165);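 further: 0% = growth equal to vehicle treated cultures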; details: S. cerevisiae cln2 rad14 strain, stronger effect = higher value
Outline: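 Growth of compound-exposed yeast (cln2 rad14 genotype) measured and expressed as inhibition relative to vehicle.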

[5] = NCI Yeast Anticancer Drug Screen. Data for the bub3 strain (AID 167); details: S. cerevisiae bub3 mutant strain, stronger effect = higher value
Outline: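 Inhibition values come from growth of compound-treated mutant yeast normalised to vehicle-treated controls.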

[6] = NCI Yeast Anticancer Drug Screen. Data for the mlh1 rad18 strain (AID 175); details: S. cerevisiae mlh1 rad18 strain growth inhibition, stronger effect = higher value
Outline: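 In this whole-cell yeast screen, a strain with altered DNA damage repair is challenged with compound, and its growth is measured against matched vehicle-treated controls.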

[7] = NCI Yeast Anticancer Drug Screen. Data for the wt2 strain (AID 169);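 further: 0% = growth of vehicle-treated yeast cultures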; details: S. cerevisiae wt2 strain growth inhibition, stronger effect = higher value
Outline: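 Genetically defined yeast strains from a DNA-repair/cell-cycle panel were used. Compound-exposed yeast growth was measured, and the inhibition was calculated relative to vehicle treatment.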

[8] = at 5.0 µM (retest, dose inferred, filed as 0.5)
[9] = at 50.0 µM (retest, dose inferred, filed as 5.0)

Measured: growth inhibition

O=C(NN1CCOC1=O)OCCCl
active: [6]; at 50.0 µM 73.5%
inactive: [1]; [8] -2% | [1]; [9] 2% | [1]; at 50.0 µM 24.7% | [2]; [8] -1% | [2]; [9] -6% | [2]; at 50.0 µM 18.7% | [3]; [8] -8% | [3]; [9] -7% | [3]; at 50.0 µM 34.6% | [4]; [8] 9% | [4]; [9] 0% | [4]; at 50.0 µM 24.6% | [5]; [8] 6% | [5]; [9] 2% | [5]; at 50.0 µM -16.1% | [6]; [8] -1% | [6]; [9] 1%

CCCCCCC(C(=O)OCC)N1C(=O)c2ccccc2S1(=O)=O (stereo unspecified)
inactive: [1]; [8] -3% | [1]; [9] 36% | [1]; at 50.0 µM 2.55% | [2]; [8] -5% | [2]; [9] 10% | [2]; at 50.0 µM 21.7% | [3]; [8] -4% | [3]; [9] 65% | [3]; at 50.0 µM 30.5% | [4]; [8] -3% | [4]; [9] 16% | [4]; at 50.0 µM 12.2% | [5]; [8] 10% | [5]; [9] 55% | [6]; [8] 5% | [6]; [9] 36% | [6]; at 50.0 µM 61.9%
active: [5]; at 50.0 µM 88.5%

OC1(C2C=CC=C2)c2ccccc2C=Cc2ccccc21
active: [1]; at 50.0 µM 91% | [3]; at 50.0 µM 78.6% | [4]; [9] 70% | [6]; at 50.0 µM 89.6%
inactive: [1]; [8] 4% | [1]; [9] 51% | [2]; [8] 13% | [2]; [9] 48% | [2]; at 50.0 µM 10.7% | [3]; [8] 4% | [3]; [9] 54% | [4]; [8] -36% | [4]; at 50.0 µM 48.4% | [5]; [8] -14% | [5]; [9] -85% | [5]; at 50.0 µM 69.5% | [6]; [8] 9% | [6]; [9] 37%

CC(CCc1nc2ccccc2s1)(c1ccc(O)cc1)c1ccc(O)cc1
inactive: [1]; [8] 27% | [2]; [8] -5% | [3]; [8] 15% | [4]; [8] 6% | [5]; [8] -12% | [6]; [8] 11%
active: [1]; [9] 99% | [1]; at 50.0 µM 99.5% | [2]; [9] 100% | [2]; at 50.0 µM 99.7% | [3]; [9] 100% | [3]; at 50.0 µM 99.3% | [4]; [9] 99% | [4]; at 50.0 µM 98.3% | [5]; [9] 99% | [5]; at 50.0 µM 99.2% | [6]; [9] 100% | [6]; at 50.0 µM 99.2%

O=[N+]([O-])c1cc([N+](=O)[O-])c2ccccc2c1NS(=O)(=O)/C=C/c1ccccc1
inactive: [1]; [8] 5% | [1]; [9] 54% | [1]; at 50.0 µM 53% | [2]; [8] 8% | [2]; [9] 64% | [3]; [8] 16% | [3]; [9] 47% | [3]; at 50.0 µM 49% | [4]; [8] 10% | [4]; at 50.0 µM 50.4% | [5]; [8] 2% | [5]; [9] 42% | [5]; at 50.0 µM 16.3% | [6]; [8] 7% | [6]; at 50.0 µM 44.5%
active: [2]; at 50.0 µM 70.7% | [4]; [9] 77% | [6]; [9] 71%

c1ccc(Cc2cc3ccccc3c3ccccc23)cc1
active: [5]; at 50.0 µM 91.3% | [6]; at 50.0 µM 82.5%
inactive: [1]; [8] 4% | [1]; [9] 14% | [1]; at 50.0 µM 20.1% | [2]; [8] 5% | [2]; [9] 23% | [2]; at 50.0 µM 14.9% | [3]; [8] 2% | [3]; [9] -3% | [3]; at 50.0 µM -6.6% | [4]; [8] 16% | [4]; [9] 6% | [4]; at 50.0 µM -0.55% | [5]; [8] 2% | [5]; [9] 3% | [6]; [8] 4% | [6]; [9] -2%

O=c1c(O)cccc2cc(O)c(O)c(O)c12
active: [1]; [9] 90% and 98% | [1]; at 50.0 µM 89.2% and 90.3% | [2]; [9] 94% and 98% | [2]; at 50.0 µM 91.4% and 91.2% | [3]; [9] 92% and 98% | [3]; at 50.0 µM 89.7% and 91.3% | [4]; [9] 91% and 97% | [4]; at 50.0 µM 85.5% and 87.5% | [5]; [9] 94% and 97% | [5]; at 50.0 µM 87% and 90.2% | [6]; [9] 93% and 97% | [6]; at 50.0 µM 87.2% and 91.1%
inactive: [1]; [8] 9% and 29% | [2]; [8] -22% and 25% | [3]; [8] -4% and 36% | [4]; [8] 12% and 6% | [5]; [8] 5% and 29% | [6]; [8] -4% and 48%

O=S(c1cc(Br)ccc1O)c1cc(Br)ccc1O
inactive: [1]; [8] 31% | [2]; [8] 49% | [3]; [8] 69% | [4]; [8] 39% | [5]; [8] 23%
active: [1]; [9] 99% | [1]; at 50.0 µM 99.3% | [2]; [9] 100% | [2]; at 50.0 µM 99.7% | [3]; [9] 99% | [3]; at 50.0 µM 99% | [4]; [9] 99% | [4]; at 50.0 µM 99.3% | [5]; [9] 99% | [5]; at 50.0 µM 99.3% | [6]; [8] 80% | [6]; [9] 100% | [6]; at 50.0 µM 99.5%

Fc1cccc(CSC(=S)Nc2ccc(F)c(F)c2)c1
inactive: [1]; [8] 12% | [2]; [8] 13% | [3]; [8] 10% | [4]; [8] -2% | [5]; [8] -2% | [6]; [8] 8%
active: [1]; [9] 99% | [1]; at 50.0 µM 99.6% | [2]; [9] 99% | [2]; at 50.0 µM 99.8% | [3]; [9] 99% | [3]; at 50.0 µM 99.7% | [4]; [9] 91% | [4]; at 50.0 µM 99.5% | [5]; [9] 95% | [5]; at 50.0 µM 99.7% | [6]; [9] 99% | [6]; at 50.0 µM 99.7%

O=C(OC(=Nc1ccccc1)N(c1ccccc1)c1ccccc1)c1ccccc1
inactive: [1]; [8] 5% | [1]; [9] 27% | [1]; at 50.0 µM 13% and 20.9% | [2]; [8] 5% | [2]; [9] 8% | [2]; at 50.0 µM 3.75% and 12.8% | [3]; [8] -7% | [3]; [9] 40% | [3]; at 50.0 µM 12.7% and -15.7% | [4]; [8] 5% | [4]; [9] 21% | [4]; at 50.0 µM 17.8% and -2.05% | [5]; [8] 17% | [5]; [9] 34% | [5]; at 50.0 µM 5.4% and -0.45% | [6]; [8] 9% | [6]; [9] 20% | [6]; at 50.0 µM 1.95% and 12.6%

Oc1cc2c3c(c1)c1cc4c(cc1c[n+]3CC2)OCO4
85% (active) and 63% (inactive): [3]; [9]
inactive: [1]; [8] 42% and 11% | [1]; at 50.0 µM -22.4% and 52% | [2]; [8] 36% and 10% | [2]; [9] 57% and 41% | [2]; at 50.0 µM -44.9% and 33.4% | [3]; [8] 64% and 33% | [3]; at 50.0 µM -5.25% and 50.9% | [4]; [8] 59% and 28% | [4]; at 50.0 µM 0.95% and 43.3% | [5]; [8] 63% and 23% | [5]; at 50.0 µM -36.8% and 31.2% | [6]; [8] 30% and 7% | [6]; [9] 65% and 57% | [6]; at 50.0 µM -30.6% and 53%
72% (active) and 56% (inactive): [1]; [9]
74% (active) and 39% (inactive): [4]; [9]
84% (active) and 60% (inactive): [5]; [9]

N#CCCC(CCC#N)(CCC#N)C(=O)c1ccccc1
inactive: [1]; [8] 10% | [1]; [9] 4% | [1]; at 50.0 µM 11.6% and 20.9% | [2]; [8] -15% | [2]; [9] -6% | [2]; at 50.0 µM 15.8% and -3.15% | [4]; [8] 4% | [4]; [9] 14% | [4]; at 50.0 µM 26.1% and 18.9% | [5]; [8] 10% | [5]; [9] 23% | [5]; at 50.0 µM 18.1% and 7.55% | [6]; [8] 20% | [6]; [9] 12% | [6]; at 50.0 µM 20.2% and 26.8%

C[n+]1c2cc(N)ccc2cc2ccc(N)cc21
97% (active) and 44% (inactive): [3]; [9]
28% (inactive) and 100% (active): [6]; [8]
inactive: [3]; [8] 3% and -17% | [4]; [8] 10% and 35% | [4]; at 50.0 µM 53.9% and 39.6% | [7]; at 1.2 µM -6% | [7]; at 3.7 µM -12% | [7]; at 11.0 µM 4% | [7]; at 33.0 µM 25%
11% (inactive) and 100% (active): [2]; [8]
active: [1]; [9] 98% and 99% | [1]; at 50.0 µM 97.4% and 75.2% | [2]; [9] 99% and 100% | [2]; at 50.0 µM 75.3% and 79% | [7]; at 100.0 µM 84% | [6]; [9] 97% and 100% | [6]; at 50.0 µM 91.3% and 83.5%
55% (inactive) and 100% (active): [1]; [8]
97% (active) and 64% (inactive): [4]; [9]
67.9% (inactive) and 78.2% (active): [3]; at 50.0 µM

COc1ccc2c(c1)c[n+](C)c1c3cc(OC)c(OC)cc3ccc21
inactive: [1]; [8] 17% | [1]; [9] 23% | [1]; at 50.0 µM 5.2% and 37.6% | [2]; [8] 23% | [2]; [9] 20% | [2]; at 50.0 µM 2.8% and 35.4% | [3]; [8] -21% | [3]; [9] 47% | [3]; at 50.0 µM 43.2% and 48.9% | [4]; [8] -12% | [4]; [9] -8% | [4]; at 50.0 µM 34.6% and 13.8% | [5]; [8] 8% | [5]; [9] 61% | [5]; at 50.0 µM 25.9% and 19.1% | [6]; [8] 16% | [6]; [9] 19% | [6]; at 50.0 µM -19.9% and 32.5%
